Shown are actives, neighbours in structure and some others; about 21% of the full set was active somewhere.
Cycloheximide cs – Cycloheximide Counterscreen for Small Molecule Inhibitors of Shiga Toxin; cell reporter, cycloheximide protein synthesis inhibition counterscreen; hit rate 12% among 300,000; max response, %; AID 2314, 2010; in the data active means max response mostly above about 13%, no sharp cut-off; inactive means mostly below about 14%; further: read at 38.3 µM for the half of the compounds with a filed dose
Pf growth 48h – Primary qHTS for delayed death inhibitors of the malarial parasite plastid, 48 hour incubation. P. falciparum luciferase growth in erythrocytes, 48 h. Potency, µM (doses to about 28.7 µM), most hits filed as inhibitors. hit rate 5.9% among 310,000. AID 504832, 2011
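A one-generation exposure of luciferase-tagged malaria parasites in RPMI 1640/Albumax erythrocyte culture, 37 C and 5% CO2. Inhibition is inferred from decreased luminescence after adding detection reagent.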
Pf growth 96h – Primary qHTS for delayed death inhibitors of the malarial parasite plastid, 96 hour incubation | AID 504834, 2011 | hit rate 6.9% among 320,000 | P. falciparum luciferase reporter growth, 96 h | Potency, µM (doses to about 28.7 µM), hits mostly inhibitors
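Compounds incubated with erythrocytes infected by luciferase-expressing P. falciparum (2% hematocrit, 0.05% parasitemia final) for 96 hours, 37 C in 5% CO2. Growth inhibition scored as decreased luciferase luminescence.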
Shiga inhibitor – A qHTS for Small Molecule Inhibitors of Shiga Toxin; Vero cells, Shiga toxin protein synthesis inhibition reporter; inhibition, % at 38.7 µM; hit rate 9.2% among 290,000; AID 2315, 2010; in the data active means inhibition mostly above about 28%, no sharp cut-off; inactive means mostly below about 43%
Large screens that a line does not name were inactive. Unless noted, the call rests on the fitted dose curve; in most records, active means well fitted inhibition curve with a large enough effect; inconclusive means small, poorly fitted or top-dose-only effect, or another doubt; inactive means no such curve, though single readings can be large or run the other way.

Cc1[nH]nc(N)c1N=Nc1ccc(Br)cc1	Cycloheximide cs 29, Shiga inhibitor 41
CCCCOc1ccc(-c2[nH]ncc2C=O)cc1	Cycloheximide cs 37, Pf growth 96h inconclusive, Shiga inhibitor 117
CC(=O)N1C(=O)N(C)C2C1N(C)C(=O)N2C(C)=O (configuration not stated)	Pf growth 96h inconclusive
Cc1ccccc1OCc1nnc(SCC(=O)Nc2ccc3nc(SCC(=O)Nc4ccccc4)sc3c2)n1C	Pf growth 48h 13µM, Pf growth 96h 10µM
COc1ccc(C(=O)NC(Cn2ccnc2)C(C)(C)C)cc1OC1CCN(C(C)C)CC1 (configuration not stated)	none
O=C(c1ccc(Oc2ccccc2)cc1)c1nc2c(n1O)CCCC2	Cycloheximide cs 21.1 (no result: Pf growth 48h)
S=C(NCCc1ccccn1)Nc1ccc(Cl)cc1	Cycloheximide cs 38.8, Shiga inhibitor 47.6
CCN(c1ccccc1)S(=O)(=O)c1ccc2c(c1)C(C)(C)C(=O)N2C	none
CCOc1ccc(C=C2SC(=O)N(CCN)C2=O)cc1	none (no result: Pf growth 48h, Pf growth 96h)
CCSc1nc2sc3c(c2c2[n+]1CC(CBr)O2)CCCC3 (configuration not stated)	Cycloheximide cs 17.4
CCOC(=O)Cn1c(CN(Cc2ccccc2)Cc2ccccc2)nc2c1c(=O)n(C)c(=O)n2C	Pf growth 48h 5.9µM, Pf growth 96h inconclusive
C=CCn1c(SCC(=O)c2ccc(Cl)cc2)nnc1-c1ccc2c(c1)OCO2	Pf growth 48h inconclusive, Pf growth 96h 12µM
Cc1csc(NC(=O)CSc2nnc(CCNC(=O)c3cccs3)n2C)n1	Pf growth 48h inconclusive, Pf growth 96h inconclusive
CN(N=O)C(=O)N[C@H]1[C@@H](O)[C@H](O)[C@H](CO)O[C@@H]1O	none (no result: Cycloheximide cs, Shiga inhibitor)
O=C1CNC(=S)N1c1nc2ccccc2s1	Cycloheximide cs 28.8, Pf growth 96h inconclusive, Shiga inhibitor 82.3
CCC(CC)COC(=O)C1=C(C)NC(=O)NC1c1cccc([N+](=O)[O-])c1 (configuration not stated)	Pf growth 48h inconclusive, Pf growth 96h inconclusive
CCCCn1c(CNC(=O)C23CC4CC(CC(C4)C2)C3)nnc1SC(C)CC (configuration not stated)	Pf growth 48h 10.4µM, Pf growth 96h inconclusive
Cc1cc(C)cc(NC(=O)c2cccc3c2C(=O)N(C2CCCCC2)C3)c1	Pf growth 48h inconclusive, Pf growth 96h 11.7µM
COc1cc(N=Nc2ccccc2C(=O)O)ccc1O	Pf growth 48h inconclusive, Pf growth 96h inconclusive
Cc1ccc(NC(=O)CN2C(=O)NC(Cc3ccccc3)C2=O)cc1Cl (configuration not stated)	none (no result: Cycloheximide cs, Shiga inhibitor)
COCCNC(=O)c1cc(S(=O)(=O)N2CCCCC2)ccc1N1CCOCC1	none (no result: Cycloheximide cs, Shiga inhibitor)
Cc1ccc(OCC(=O)N(Cc2nnc(-c3ccccc3Cl)o2)C2CC2)cc1C	Pf growth 48h inconclusive (no result: Cycloheximide cs, Shiga inhibitor)
N#C/C(=C\c1ccco1)C(=O)NCc1ccccc1	Cycloheximide cs 35, Shiga inhibitor 41
c1ccc(-n2cnnc2SCc2nc3ccccc3s2)cc1	Cycloheximide cs 59.6, Shiga inhibitor 61.0 (no result: Pf growth 48h)
COc1cccc(CN(C)C(=O)Cc2ccc(OC)c(S(=O)(=O)N3CCOCC3)c2)c1	Pf growth 48h inconclusive (no result: Cycloheximide cs, Shiga inhibitor)
CC(=O)c1ccc(OC(=O)N(C)c2ccccc2)cc1	Cycloheximide cs 36, Shiga inhibitor 66
COC(=O)C1=C(C)N=C2SC(C#N)=C(N)N2C1c1cc(OC)c(OC)c(OC)c1 (configuration not stated)	Pf growth 48h inconclusive, Pf growth 96h inconclusive
N/C(=N\OC(=O)CCCOc1ccccc1)c1ccncc1	none
O=C(CCN1CCOCC1)Nc1ccc2c(c1)CCC2	Pf growth 96h 3.7µM
CC(C)c1ccc(CNc2ncc(Br)cn2)cc1	Cycloheximide cs 16.8, Shiga inhibitor 32.0
COc1ccc(S(=O)(=O)N2CCCCC2)cc1NC(=O)CSc1ncccn1	Pf growth 48h inconclusive, Pf growth 96h 12µM (no result: Cycloheximide cs, Shiga inhibitor)
COCCN(C(=O)Nc1ccccc1OC)c1nc2ccccc2s1	Cycloheximide cs 26, Shiga inhibitor 30
O=C(CCCOc1ccc(Cl)cc1Cl)NCCc1nnc2ccccn12	Pf growth 96h inconclusive, Shiga inhibitor 19
COC(c1ccccc1)c1c(-c2ccccc2)nn(C)c1Cl (configuration not stated)	Pf growth 48h 13.1µM, Pf growth 96h 11.7µM
Cc1nc(COc2ccc(C(=O)Nc3ccccc3N3CCOCC3)cc2)cs1	Pf growth 96h inconclusive, Shiga inhibitor 26
CSc1ccccc1NC(=O)c1cc(-c2cccnc2)nc2ccc(Br)cc12	Pf growth 48h inconclusive, Pf growth 96h inconclusive
O=C(Nc1ccccc1Cl)c1ccc(-c2ccccn2)s1	Cycloheximide cs 49, Shiga inhibitor 64
Cc1ccccc1OCCSc1nc2ncnc(N)c2[nH]1	none

Bioassay records: PubChem, National Center for Advancing Translational Sciences (NCATS)
